# Screening data: PubChem, National Center for Advancing Translational Sciences (NCATS)
# Cycloheximide cs – counter-screen for Shiga toxin inhibitors: cycloheximide protein synthesis inhibition; max response, %; cell reporter, cycloheximide protein synthesis inhibition counterscreen; AID 2314; 12% of 300,000 active; in the data active = max response mostly above about 13%, no sharp cut-off; inactive = mostly below about 14%; note: read at 38.3 µM for the half of the compounds with a filed dose; 0% is about no effect
# Pf growth 48h – inhibits P. falciparum growth in the first generation, 48 h. Potency, µM (titrated, usually from 28.7 µM), for inactives: at the highest dose activity change, negative = inhibition, usual class: inhibitors. 5.9% of 310,000 active. P. falciparum luciferase growth in erythrocytes, 48 h. AID 504832; note: potency is the fitted concentration of half-maximal effect; % is set by controls: 0 for no effect and ±100 for the full control effect
#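 Read-out is firefly luciferase luminescence from an integrated reporter in P. falciparum, so falling signal marks reduced parasite growth. Infected erythrocytes were at 2% hematocrit and 0.1% parasitemia (final) in Albumax-supplemented RPMI 1640.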
# Giardia FBPA inh – blocks Giardia fructose-bisphosphate aldolase activity. A8B2U2. purified Giardia FBPA. Potency, µM (top dose mostly 59.6 µM), for the others: at the top dose activity, negative = inhibition, usual class: inhibitors. 0.71% of 290,000 active. AID 2451; note: potency is the fitted concentration of half-maximal effect; % is set by controls: 0 for no effect and ±100 for the full control effect; nearly all actives have a fitted effect of over 55% in size
# Target sequence (A8B2U2 whole entry, looked up): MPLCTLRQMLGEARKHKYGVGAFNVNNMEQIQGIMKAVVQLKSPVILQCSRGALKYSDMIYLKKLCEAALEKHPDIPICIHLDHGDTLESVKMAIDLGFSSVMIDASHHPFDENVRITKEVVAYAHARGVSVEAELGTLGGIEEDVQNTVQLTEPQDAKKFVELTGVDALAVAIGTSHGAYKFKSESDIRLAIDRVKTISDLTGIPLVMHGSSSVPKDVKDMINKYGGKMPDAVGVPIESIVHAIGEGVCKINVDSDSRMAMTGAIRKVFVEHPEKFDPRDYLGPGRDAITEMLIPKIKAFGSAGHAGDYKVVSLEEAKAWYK
#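 40 nM FBPA preincubated 10 min at RT with compound (up to 57.5 uM final), then substrate plus GAPDH/TPI/NAD/arsenate coupling and diaphorase/resazurin added. Fluorescence read after 20 min at RT, 525/598 nm.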
# Pf growth 96h – inhibits malaria parasite growth, 96 h | P. falciparum luciferase reporter growth, 96 h | Potency, µM (highest dose often 28.7 µM), without a hit: at the highest dose activity change, negative = inhibition, most hits filed as inhibitors | 6.9% of 320,000 active | AID 504834; note: potency is the fitted concentration of half-maximal effect; % is set by controls: 0 for no effect and ±100 for the full control effect
#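 P. falciparum expressing integrated firefly luciferase grown in erythrocytes (2% hematocrit, 0.05% parasitemia final) with compounds for 96 hours at 37 C, 5% CO2. Growth inhibition read as loss of luminescence after adding luciferase detection reagent.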
# Shiga toxin inh – Shiga toxin inhibition | Vero cells, Shiga toxin protein synthesis inhibition reporter | inhibition, % at 38.7 µM | 9.2% of 290,000 active | AID 2315; in the data active = inhibition mostly above about 28%, no sharp cut-off; inactive = mostly below about 43%; note: 0% is about no effect
# NS1 inh – inhibitors of influenza NS1 protein function | AID 2326 | Potency, µM (series often up to 46.1 µM), for inactives: at the highest dose activity, positive = more growth | 0.4% of 270,000 active; calls by dose curve; note: potency is the fitted concentration of half-maximal effect; actives are rising curves; nearly all actives have a fitted effect of over 50% in size
#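 Compounds were scored for reversing the slow growth caused by influenza A NS1 in S. cerevisiae, measured by optical density at 600 nm. Assay medium contained 2% galactose at pH 6.0; NS1-free yeast of the same strain were the positive control.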
# * = called active by the depositor; i = inactive; u = inconclusive; x = no result shown; [ ] = dose if it differs, or a comment. Sampled rows, rich in hits. Any-hit rate of the full collection: about 21%. Unless noted, calls come from the whole dose curve; as a rule, active = well fitted curve in the direction sought with a large enough effect; inconclusive = small, poorly fitted or top-dose-only effect, or another doubt; inactive = no such curve, though single readings can be large; an effect the other way counts as inactive or inconclusive.
SMILES,Cycloheximide cs,Pf growth 48h,Giardia FBPA inh,Pf growth 96h,Shiga toxin inh,NS1 inh
C=CCN(c1ccc(C(=O)NCCSc2ccccc2)cc1)S(C)(=O)=O,33.4*,21.0%,11.8%,14.7µM*,119.7*,-9.0%
COC(=O)c1cc(C#N)c(N2CC(C)OC(C)C2)nc1C (stereo not given),-1.1,-0.4%,5.4%,71.4%,32.6,x
Cc1ccc(SCC(=O)NCc2ccc(F)cc2)cc1,-4.4,2.3%,3.9%,2.5%,-13.3,-5.7%
CCN1C(=O)[C@H]2[C@@H](c3ccc(C)cc3)N3C(=O)N(c4cccc(Br)c4)C(=O)[C@@]3(CC(C)C)[C@H]2C1=O,x,u,x,14.7µM*,x,x
CC(=O)c1cc(C#N)c(SCc2ccc(F)cc2)nc1C,6.2,1.9%,1.5%,x,73.5,4.7%
O=C(O)c1cc2ccccc2cc1Nc1ccccc1,-1.3,38.0%,27.5%,63.5%,26.0,-58.5%
c1ccc2c(c1)nc(NCc1ccc3c(c1)OCO3)n2CCN1CCOCC1,-3.6,-22.2%,2.7%,21.3%,-1.5,0.5%
CCOC(=O)c1c(-c2ccccc2)csc1NC(=S)N(CC)CC,-1.3,11.7µM*,1.0%,5.22µM*,-1.2,-3.2%
C(=N\Nc1nc2ccccc2[nH]1)/c1ccc2ncccc2c1,58.3*,0.147µM*,-0.1%,u,58.0*,-1.5%
O=S(=O)(c1cccc(S(=O)(=O)N2CCN(c3ncccn3)CC2)c1)N1CCOCC1,-0.9,-23.7%,11.6%,11.7µM*,-1.7,-2.1%
Cc1ccc2nc(N3CCN(C(=O)c4ccc(F)cc4)CC3)c(C#N)cc2c1,-0.5,33.9%,-1.4%,u,3.0,-5.0%
CCC1CCCCN1C(=O)c1cc(-c2ccc(Cl)c(Cl)c2)on1 (stereo not given),39.1*,-10.5%,3.5%,78.4%,93.9*,-76.5%
CCOC(=O)N1CCN(C(=O)c2ccc3nc(-c4ccccc4)c(-c4ccccc4)nc3c2)CC1,-3.3,u,x,1.6%,-5.5,-3.1%
CCC(C)[C@H](NC(=O)[C@@H]1Cc2c([nH]c3ccccc23)C2c3ccccc3C(=O)N21)C(=O)N1CCC[C@@H]1C(=O)O (stereo not given in full),0.4,u,10.1%,10.4µM*,10.8,u
Cc1ccc(NC(=O)N2CCC(NC(=O)c3ccccc3C)CC2)cc1,-1.3,-18.2%,23.8%,27.2%,22.4,-3.2%
CCCCc1nc2c(c3c1C[C@H](C)OC3)CN(C(=O)C1CC1)CC2,x,x,0.5%[12.9 µM],x,x,x
COc1cc(NC(=O)c2cccc(Cl)c2)c(OC)cc1NC(=O)CN1CCCCC1,-4.5,-15.3%,4.1%,-19.5%,7.4,-3.4%
COCCN=C1Sc2nc3cc(C)c(C)cc3cc2CN1Cc1cccs1,11.1,10.4µM*,-2.4%,u,6.3,-1.4%
Cc1ccccc1-c1nc(NC2CC2)c2ccccc2n1,x,x,-4.7%,x,x,x
CS(=O)(=O)c1ccc(C(=O)Nc2ccc(-c3nc4ccccc4[nH]3)cc2)cc1,10.5,1.85µM*,7.2%,-26.5%,40.5,24.6%
Oc1cnn(-c2ccccc2)c1,15.5*,48.8%,0.8%,x,16.6,4.6%
CN1C(=O)C2(OCCCO2)c2ccccc21,1.4,-16.9%,5.2%,0.0%,-1.4,-20.8%
COC(=O)c1ccc(-c2ccc(/C=N/NC(=O)Cc3nnc(N)s3)o2)cc1,24.3*,59.9%,-13.8%,128.0%,39.5,8.7%
O=C(NC1(C(F)(F)F)NC(=O)N(CC2CCCCC2)C1=O)c1ccco1 (stereo not given),-8.2,12.1%,-0.1%,u,-7.4,-3.6%
Cc1ccccc1C[C@H](C(=O)O)N1C(=O)c2ccc(C(=O)O)cc2C1=O,-7.7,8.3%,4.7%,1.2%,-9.9,x
SMILES,Cycloheximide cs,Pf growth 48h,Giardia FBPA inh,Pf growth 96h,Shiga toxin inh,NS1 inh
COc1ccc(/C=N/NC(=O)c2ccc(C)cc2)cc1CN1CCN(c2ccc(F)cc2)CC1,-1.5,14.1%,4.6%,-12.7%,10.1,2.8%
C=CCOc1ccc(/C=C/C(C)=N\O)cc1,50.3*,291.0%,3.2%,i,85.0*,-38.6%
O=C(CSc1nc2ccccc2s1)c1ccc(O)cc1O,22.1*,33.2%,-0.6%,45.3%,59.2*,-37.7%
O=C(Nc1ccccc1O)c1ccc([N+](=O)[O-])cc1,26.6*,0.0%,16.0%,u,78.0*,-2.6%
CCOc1ccc2[nH]c3nc(SCC(=O)OC(C)C)nnc3c2c1,-1.4,0.0%,u,105.5%,-15.0,4.1%
COC(=O)c1sccc1NC(=O)COc1ccc(F)cc1Cl,12.9,15.9%,0.7%,4.2%,19.0,-3.6%
CNCc1c(OCc2ccccc2)ccc2ccccc12,1.3,u,u,u,-3.1,4.5%
Cc1nn(C(=O)c2cc3sccc3[nH]2)c(C)c1C,42.8*,78.9%,-0.2%,29.4%,92.0*,-1.5%
CCCNC(=O)Cc1ncn[nH]1,-2.9,39.4%,2.8%,x,-12.6,5.8%
CN1CCN(c2ccc(NC(=O)c3ccc([N+](=O)[O-])o3)cc2Cl)CC1,29.0*,u,-5.6%,4.2%,55.1,-5.4%
C/C(=N\NC(=O)c1ccc(Cn2cc(Br)cn2)o1)c1ccc(NC(=O)c2ccoc2C)cc1,38.7*,u,4.8%,u,65.1*,-15.5%
COc1ccc(-c2nc(CS(=O)(=O)CC(=O)NC3CCCCC3C)c(C)o2)cc1 (stereo not given),-1.3,7.4%,6.6%,35.4%,-1.2,9.4%
O=[N+]([O-])c1ccc(CS(=O)(=O)c2ncn[nH]2)cc1,-3.8,19.2%,u,12.9%,-7.9,8.3%
COc1cccc(C(=O)N2CCC(n3nccc3NC(=O)CCOc3ccccc3)CC2)c1,30.3*,2.7%,5.3%,u,28.4,-0.2%
Cc1ccc(SC[C@H](c2ccccc2)N2CCN(CC(C)C)CCC2=O)cc1,18.7,u,7.0%,u,11.2,7.4%
O=C(Nc1cccc(C(=O)O)c1)/C(=C\c1ccc2c(c1)OCO2)NC(=O)c1ccccc1Cl,-9.6,u,x,u,-21.9,-16.5%
C/C(=N\NC(=O)c1ccc(Cn2cc([N+](=O)[O-])cn2)o1)c1cccc(NC(=O)c2cccnc2)c1,-2.6,-26.9%,5.7%,4.15µM*,33.2,9.7%
O=C(Nc1ccc2ccccc2c1)c1ccccc1O,23.5*,-18.1%,0.9%,u,36.1*,-40.4%
COc1ccc(OC)c(S(=O)(=O)N(C)CC(=O)Nc2cc(Cl)ccc2OC)c1,-2.2,9.28µM*,-0.2%,7.38µM*,-6.2,-40.4%
